DT40 TDP1 no CPT: qHTS for Inhibitors of human tyrosyl-DNA phosphodiesterase 1 (TDP1): qHTS in cells in absence of CPT | DT40 Tdp1-/- hTDP1 cells, no CPT, ATP luminescence, 48 h | Potency, µM (titrated, usually from 46.2 µM), hits mostly inhibitors | actives 15% (n = 420,000) | AID 686978, 2013; further: nearly all actives have a fitted effect of over 55% in size
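A cellular qHTS used chicken DT40 cells lacking endogenous Tdp1 but carrying stably transfected human TDP1. Compounds were applied without camptothecin, and cell growth kinetics were judged by ATP-dependent luminescence after ≥48 hr.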
HT1080NT lethal: kills 2HG-producing HT-1080-NT fibrosarcoma cells. Potency, µM (series often up to 46.1 µM), most hits filed as cytotoxic. HT-1080-NT fibrosarcoma viability, CellTiter-Glo ATP luminescence, 48 h. actives 1.6% (n = 360,000);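 further: NT is the 2HG producing partner of a matched IDH1 knockdown line; nearly all actives have a fitted effect of over 55% in size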
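Viability by CellTiter-Glo luminescence after 48 h compound exposure at 37C of HT-1080-NT cells (750/well, RPMI, 5% FBS). % activity scaled between DMSO wells and medium-only wells, then curve-fitted and categorized by curve class.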
KB-3-1 cytotox: KB-3-1 parental cell cytotoxicity | KB-3-1 viability, CellTiter-Glo ATP luminescence, 72 h | Potency, µM (highest dose often 46.1 µM), most hits filed as cytotoxic | actives 1.4% (n = 400,000); further: nearly all actives have a fitted effect of over 60% in size
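Parental KB-3-1 adenocarcinoma cells in phenol-red-free DMEM with 10% FBS were pin-treated with compounds at several concentrations, incubated 72 h at 37 °C, and viability read by CellTiter-Glo luminescence; concentration-effect curves were fitted after normalization.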
DT40 TDP1 CPT: growth inhibition of DT40 Tdp1-/-;hTDP1 cells with camptothecin (screen for TDP1 inhibitors). chicken DT40 Tdp1-/-;hTDP1 cells + 20 nM CPT, ATP luminescence, 48 h. Potency, µM (doses to about 46.2 µM), actives largely listed as inhibitors. actives 12% (n = 420,000); further: nearly all actives have a fitted effect of over 55% in size
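Chicken DT40 Tdp1-/- cells complemented with human TDP1, 400 cells/well, exposed to compounds plus 20 nM camptothecin for at least 48 h at 37 C; viability read as ATP content by CellTiter-Glo luminescence.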
HT1080 IDH1KD tx: toxicity to HT-1080 IDH1 knockdown cells (counter line); actives 2% (n = 360,000); HT-1080 IDH1 knockdown viability, ATP luminescence, 48 h; Potency, µM (titrated, usually from 46.1 µM), actives largely listed as cytotoxic
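Viability of IDH1-knockdown HT-1080 fibrosarcoma cells was assessed by CellTiter-Glo after 48 h at 37 °C with titrated compound; concentration-effect curves were classified by fit quality and response size.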
KB-V1 MDR tox: kills drug-selected multidrug resistant KB-V1 cells. KB-V1 MDR cells viability, CellTiter-Glo, 72 h. Potency, µM (highest dose often 46.1 µM), usual class: cytotoxic. actives 3.4% (n = 400,000). AID 1347076; further: nearly all actives have a fitted effect of over 60% in size
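Cells of the MDR subline KB-V1 are plated, dosed with compound at multiple concentrations, and incubated 72 h at 37 degrees C; CellTiter-Glo is then added and luminescence read after 10 min.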
Hits are given with their value; – = inactive; ? = inconclusive; · = not tested or not shown; ! = repeats disagree. Only some compounds are listed: those with a hit (about 19% of all), similar ones and a draw of the others. The call rests on the fitted dose curve; in most records, active means well fitted curve in the direction sought with a large enough effect; inconclusive means small, poorly fitted or top-dose-only effect, or another doubt; inactive means no such curve, though single readings can be large; an effect the other way counts as inactive or inconclusive.

SMILES	DT40 TDP1 no CPT	HT1080NT lethal	KB-3-1 cytotox	DT40 TDP1 CPT	HT1080 IDH1KD tx	KB-V1 MDR tox
O=C(CSC(=S)N1CCCC1)c1cc(Br)cc(Br)c1O	?	16µM	–	?	–	–
Fc1cccc(Cc2noc(CN3CCN(C4CCc5ccccc5C4)CC3)n2)c1 (stereo not given)	?	–	–	?	–	?
CC(=O)c1cccc(NC(=O)Nc2sc3nc4n(c(=O)c3c2C)CCC(C)CC4)c1 (stereo not given)	8.2µM	·	–	?	·	?
CCOC(=O)c1c(NC(=O)CSc2nnc(-c3ccccc3C)n2C)sc(C(C)=O)c1C	12µM	–	–	18µM	–	–
S=C(NCc1ccco1)N1CCN(c2ccc(Cl)cc2)CC1	23µM	–	–	–	–	?
CCCNC(=O)Cn1c(=O)c2cccn2c2cccnc21	–	·	·	–	·	·
COc1ccc(OC)c(NC(=O)COc2ccc(S(=O)(=O)N3CCCC3)cc2)c1	?	–	–	–	–	?
CC(OC(=O)Nc1ccccc1)C(=O)OC1CCCCC1 (stereo not given)	–	–	–	–	–	–
N#C/C(=C\c1ccc(N2CCOCC2)cc1)c1ccccc1	15µM	?	–	21µM	–	–
O=C1Nc2ccccc2OC1CC(=O)N1CCN(c2cccc(C(F)(F)F)c2)CC1 (stereo not given)	?	–	–	?	20µM	?
COc1ccc(/C=N/NC(=O)c2cccc([N+](=O)[O-])c2)cc1OC	–	–	–	–	–	–
COc1ccc([C@H]2/C=C\CN(S(=O)(=O)c3ccc(C)cc3)[C@@H](C)C(=O)N2Cc2ccc(F)cc2)cc1	?	–	–	18.4µM	–	?
O=C1NC(c2ccc(Cl)cc2)Nc2ccccc21 (stereo not given)	–	–	–	–	–	–
O=c1[nH]c2ccccc2n1CCC1CCCCC1	?	–	–	–	?	18µM
O=c1cc(-c2ccccc2)oc2ccc3ccccc3c12	?	–	–	?	–	21µM
CCOC(=O)C1CCCN(C(=O)Cc2ccc(OC)c(OC)c2)C1 (stereo not given)	–	–	–	–	–	–
O=C(c1ccc(Cl)c(S(=O)(=O)N2CCCC2)c1)N1CCN(c2ccccc2F)CC1	16µM	–	?	?	–	–
COc1ccc(OC)c(NC(=O)C2(C)CCN2C(=O)CC2CC2)c1 (stereo not given)	?	–	–	–	–	–
COc1cccc(-n2ccnc2SCC(=O)Nc2cccc(C)c2C)c1	16µM	·	–	21µM	·	?
CN1CCN(C(=O)c2ccc(-c3cnn(C)c3)c3ccoc23)CC1	–	–	–	–	–	–
O=S(=O)(O)c1cc(O)c2cc(Nc3ccccc3)ccc2c1	–	–	–	–	–	–
O=C1NC[C@H](Cc2ccccc2)N(CC2CCN(CCCC3CCCC3)CC2)C1=O	–	–	–	–	–	–
CC(=O)c1ccc2c(c1)CC1(C2)Cc2cc3c(cc2C1)C(=O)CC3 (stereo not given)	3.26µM	?	3.66µM	5.17µM	?	2.59µM
O=C(c1ccc(S(=O)(=O)N2CCCCCC2)cc1)N1CCCC(C(F)(F)F)C1 (stereo not given)	?	–	–	?	–	–
COC1OC2COC(c3ccccc3)OC2C(O)C1N (stereo not given)	–	–	–	–	–	?
SMILES	DT40 TDP1 no CPT	HT1080NT lethal	KB-3-1 cytotox	DT40 TDP1 CPT	HT1080 IDH1KD tx	KB-V1 MDR tox
COc1ccc(CCNC(=O)Cc2nn(C)c(=O)c3ccccc23)cc1OC	?	–	–	?	–	–
Cc1cc(C)cc(NC(=O)c2cccc(C(=O)Nc3cc(C)cc(C)c3)n2)c1	?	–	–	?	–	–
CCOc1ccc(N/C(N)=N/c2nc(CSc3nnnn3-c3ccccc3)cc(=O)[nH]2)cc1	?	–	?	16µM	–	–
Cc1ccc(NC(=O)CN(C)CC(=O)Nc2c(C)cccc2C)c(Br)c1	–	–	–	–	–	–
O=c1[nH]cnc2c1sc1nc3c(c(-c4ccc(Cl)cc4)c12)CCC3	–	–	–	–	–	?
COc1cccc(CC(=O)Nc2ccc(-c3nc4ccccc4s3)cc2)c1	–	·	–	–	·	–
Cc1cc(=O)[nH]c2ccc(Cc3ccccc3)cc12	–	–	?	–	–	9.2µM
Oc1ccccc1C1Nc2cccc3cccc(c23)N1	?	–	–	?	–	–
O=C(Cn1c(NCCCO)nc2ccccc21)c1ccc(Cl)cc1	?	–	–	?	–	–
CN(CCC#N)C(=S)Nc1ccc(Oc2ccccc2)cc1	?	–	–	?	–	–
COc1ccc2[nH]cc(CCNc3ncncc3-c3ccc4c(c3)OCO4)c2c1	18µM	·	·	6.5µM	·	·
Cc1cc(-c2nnc(CCC(=O)N(C)Cc3cccc4ccccc34)o2)no1	–	–	?	–	–	?
Clc1cc(Cl)cc(CN2CCSCC2)c1	–	–	–	–	–	–
CCc1nc2ccccc2n1CCCCOc1ccccc1C	25.9µM	·	?	?	·	?
Cc1nc2c(Br)c(C)nn2c2c1CCC2	–	–	–	?	–	–
Cc1nc2ccccc2n1CC(=O)NC(C)C1CC2CCC1C2 (stereo not given)	0.92µM	–	?	1.5µM	–	?
COc1ccc(C)cc1NC(=O)CSc1nc2ccccc2nc1N1CCCC1	21µM	–	?	?	–	–
CC(C)C(=O)NC(=S)Nc1ccc(S(=O)(=O)Nc2ccccc2)cc1	–	–	–	–	–	23µM
O=C(Nc1ccc2oc(-c3cc(Br)ccc3Cl)nc2c1)c1cc2ccccc2o1	10µM	·	·	16µM	·	·
CCC(c1nc2ccccc2c(=O)n1-c1nc2ccccc2s1)N1C(=O)c2ccccc2C1=O (stereo not given)	–	–	?	–	–	3.7µM
CCOC(=O)c1ccccc1NC(=O)Cn1c(-c2nonc2N)nc2ccccc21	0.92µM	?	1.03µM	0.82µM	0.92µM	1.46µM
CCOc1cc(C2NC(=O)N(C)C(C)=C2C(=O)OC)cc(Br)c1O (stereo not given)	–	–	–	–	–	–
Cc1cccc(OCCSc2nc(-c3cccs3)nc3cc(=O)[nH]n23)c1	?	·	–	?	·	?
CCCCCCCCC(=O)NNC(=O)c1c(O)c2ccccc2n(CCC)c1=O	?	–	?	23µM	–	?
Cc1ccc(Cl)cc1NC(=O)COC(=O)CC(C)(C)CC1=NS(=O)(=O)c2ccccc2N1	26µM	·	–	18µM	·	?
Cc1oc2ncn(C)c(=O)c2c1C(=O)N1CCN(c2ccccc2F)CC1	–	·	–	–	·	–
